Values joined by “and” are separate entries in the source; they are usually repeats but may differ in a detail not shown here. Identical values can stand only once. The whole screen tested about 5,500 compounds, of which about 2,000 (36%) were called active. Roughly 18% stayed inconclusive and do not appear here. No stated cut-off is given here; in the data, active means normalized growth mostly below about 0.91 (no sharp cut-off); inconclusive means no clear call, values can overlap the other calls; inactive means mostly above about 0.92. Some of the results follow.
Assay: chemical genetic growth profiling, strain panel (AID 1159580);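 further: tested at 20 µM; growth read once vehicle control cultures reached saturation at 30 °C; 1 = growth at the plate median or of vehicle wells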
Details: growth OD
[1] = S. cerevisiae deletion strains, locus YGR078C, strain PAC10, stronger effect = lower value

Measured: normalized growth

CC1CC2C3CCC4=CC(=O)C=CC4(C)C3(F)C(O)CC2(C)C1(O)C(=O)CO (stereo not given)
inactive: S. cerevisiae deletion strains, locus YAL040C, strain CLN3, stronger effect = lower value 0.987 | S. cerevisiae deletion strains, locus YDR363W, strain ESC2, stronger effect = lower value 0.955 | S. cerevisiae deletion strains, locus YER002W, strain NOP16, stronger effect = lower value 1 | [1] 1.02 | S. cerevisiae deletion strains, locus YNL175C, strain NOP13, stronger effect = lower value 1.01 | S. cerevisiae deletion strains, locus YNL197C, strain WHI3, stronger effect = lower value 0.999 | S. cerevisiae deletion strains, locus YNL224C, strain SQS1, stronger effect = lower value 1.01 | S. cerevisiae deletion strains, locus YOR083W, strain WHI5 (second series), stronger effect = lower value 1.01

O=C(OCC(O)CO)c1ccccc1Nc1ccnc2cc(Cl)ccc12 (stereo not given)
inactive: S. cerevisiae deletion strains, locus YAL013W, strain DEP1, stronger effect = lower value 0.996 | S. cerevisiae deletion strains, locus YBR021W, strain FUR4, stronger effect = lower value 1.01 | S. cerevisiae deletion strains, locus YBR229C, strain ROT2, stronger effect = lower value 0.994 | S. cerevisiae deletion strains, locus YCL029C, strain bik1, stronger effect = lower value 0.961 | S. cerevisiae deletion strains, locus YDL035C, strain GPR1, stronger effect = lower value 1.01 | S. cerevisiae deletion strains, locus YDL074C, strain BRE1, stronger effect = lower value 0.978 | S. cerevisiae deletion strains, locus YDL101C, strain DUN1, stronger effect = lower value 0.98 | S. cerevisiae deletion strains, locus YDL134C, strain PPH21, stronger effect = lower value 0.999 | S. cerevisiae deletion strains, locus YDL185W, strain tfp1, stronger effect = lower value 0.978 | S. cerevisiae deletion strains, locus YDL192W, strain arf1, stronger effect = lower value 0.99 | S. cerevisiae deletion strains, locus YDR101C, strain arx1, stronger effect = lower value 0.988 | S. cerevisiae deletion strains, locus YDR150W, strain NUM1, stronger effect = lower value 0.98 | S. cerevisiae deletion strains, locus YDR162C, strain NBP2, stronger effect = lower value 0.992 | S. cerevisiae deletion strains, locus YDR318W, strain mcm21, stronger effect = lower value 0.977 | S. cerevisiae deletion strains, locus YDR388W, stronger effect = lower value 0.997 | S. cerevisiae deletion strains, locus YDR502C, strain sam2, stronger effect = lower value 0.975 | S. cerevisiae deletion strains, locus YEL061C, strain CIN8, stronger effect = lower value 0.997 | S. cerevisiae deletion strains, locus YER110C, stronger effect = lower value 0.978 | S. cerevisiae deletion strains, locus YER155C, strain BEM2, stronger effect = lower value 0.988 | S. cerevisiae deletion strains, locus YER167W, strain BCK2, stronger effect = lower value 0.986 | S. cerevisiae deletion strains, locus YGL078C, strain dbp3, stronger effect = lower value 0.995 | S. cerevisiae deletion strains, locus YGL086W, strain mad1, stronger effect = lower value 0.999 | S. cerevisiae deletion strains, locus YGL248W, strain PDE1, stronger effect = lower value 0.983 | [1] 0.962 | S. cerevisiae deletion strains, locus YGR135W, strain pre9, stronger effect = lower value 0.974 | S. cerevisiae deletion strains, locus YGR229C, strain SMI1, stronger effect = lower value 0.981 | S. cerevisiae deletion strains, locus YGR252W, strain gcn5, stronger effect = lower value 1.06 | S. cerevisiae deletion strains, locus YHR030C, strain SLT2, stronger effect = lower value 0.991 and 0.957 | S. cerevisiae deletion strains, locus YHR079C, strain IRE1 (second series), stronger effect = lower value 0.989 | S. cerevisiae deletion strains, locus YHR079C, strain IRE1, stronger effect = lower value 0.969 | S. cerevisiae deletion strains, locus YHR094C, strain hxt1, stronger effect = lower value 0.979 | S. cerevisiae deletion strains, locus YHR129C, strain ARP1, stronger effect = lower value 0.981 | S. cerevisiae deletion strains, locus YHR200W, strain rpn10, stronger effect = lower value 0.987 | S. cerevisiae deletion strains, locus YIL066C, strain RNR3, stronger effect = lower value 0.98 | S. cerevisiae deletion strains, locus YIL073C, strain SPO22, stronger effect = lower value 0.925 | S. cerevisiae deletion strains, locus YIL125W, strain kgd1, stronger effect = lower value 0.991 | S. cerevisiae deletion strains, locus YIR030C, strain dcg1, stronger effect = lower value 0.988 | S. cerevisiae deletion strains, locus YJL095W, strain BCK1, stronger effect = lower value 0.943 and 0.974 | S. cerevisiae deletion strains, locus YJL134W, strain LCB3, stronger effect = lower value 0.993 | S. cerevisiae deletion strains, locus YJL168C, strain set2, stronger effect = lower value 0.995 | S. cerevisiae deletion strains, locus YJL187C, strain SWE1 (second series), stronger effect = lower value 0.936 | S. cerevisiae deletion strains, locus YJR043C, strain POL32, stronger effect = lower value 0.982 | S. cerevisiae deletion strains, locus YJR066W, strain TOR1, stronger effect = lower value 0.912 | S. cerevisiae deletion strains, locus YJR075W, strain HOC1, stronger effect = lower value 0.978 | S. cerevisiae deletion strains, locus YKL009W, strain mrt4, stronger effect = lower value 0.968 | S. cerevisiae deletion strains, locus YKL068W, stronger effect = lower value 0.987 | S. cerevisiae deletion strains, locus YKL085W, strain MDH1 (second series), stronger effect = lower value 0.975 | S. cerevisiae deletion strains, locus YKL085W, strain MDH1, stronger effect = lower value 0.975 | S. cerevisiae deletion strains, locus YKL190W, strain CNB1, stronger effect = lower value 0.984 | S. cerevisiae deletion strains, locus YKR001C, strain vps1, stronger effect = lower value 0.99 | S. cerevisiae deletion strains, locus YLR039C, strain RIC1, stronger effect = lower value 1.01 | S. cerevisiae deletion strains, locus YLR058C, strain SHM2, stronger effect = lower value 0.986 | S. cerevisiae deletion strains, locus YLR102C, strain apc9, stronger effect = lower value 0.992 | S. cerevisiae deletion strains, locus YLR113W, strain HOG1, stronger effect = lower value 1.01 | S. cerevisiae deletion strains, locus YLR262C, strain YPT6, stronger effect = lower value 1.03 | S. cerevisiae deletion strains, locus YLR268W, strain sec22, stronger effect = lower value 0.918 | S. cerevisiae deletion strains, locus YLR330W, strain CHS5, stronger effect = lower value 0.988 | S. cerevisiae deletion strains, locus YLR342W, strain FKS1 (second series), stronger effect = lower value 1.05 | S. cerevisiae deletion strains, locus YLR371W, strain rom2, stronger effect = lower value 0.985 | S. cerevisiae deletion strains, locus YLR418C, strain cdc73, stronger effect = lower value 0.924 | S. cerevisiae deletion strains, locus YML016C, strain PPZ1, stronger effect = lower value 0.999 | S. cerevisiae deletion strains, locus YML032C, strain rad52, stronger effect = lower value 0.971 | S. cerevisiae deletion strains, locus YML124C, strain tub3, stronger effect = lower value 0.988 | S. cerevisiae deletion strains, locus YMR078C, strain ctf18, stronger effect = lower value 0.99 | S. cerevisiae deletion strains, locus YMR223W, strain ubp8, stronger effect = lower value 1.01 | S. cerevisiae deletion strains, locus YMR263W, strain SAP30, stronger effect = lower value 0.976 | S. cerevisiae deletion strains, locus YMR307W, strain GAS1, stronger effect = lower value 0.984 | S. cerevisiae deletion strains, locus YNL067W, strain RPL9B, stronger effect = lower value 0.968 | S. cerevisiae deletion strains, locus YNL128W, strain TEP1, stronger effect = lower value 0.975 | S. cerevisiae deletion strains, locus YNL153C, strain GIM3, stronger effect = lower value 0.976 | S. cerevisiae deletion strains, locus YNL183C, strain NPR1, stronger effect = lower value 0.899 | S. cerevisiae deletion strains, locus YNL233W, strain BNI4, stronger effect = lower value 0.974 | S. cerevisiae deletion strains, locus YNL250W, strain rad50, stronger effect = lower value 0.969 | S. cerevisiae deletion strains, locus YNL271C, strain bni1, stronger effect = lower value 0.987 | S. cerevisiae deletion strains, locus YNL298W, strain CLA4, stronger effect = lower value 0.993 | S. cerevisiae deletion strains, locus YNL307C, strain MCK1, stronger effect = lower value 0.983 | S. cerevisiae deletion strains, locus YNL322C, strain KRE1, stronger effect = lower value 0.988 | S. cerevisiae deletion strains, locus YNR052C, strain pop2, stronger effect = lower value 1.01 | S. cerevisiae deletion strains, locus YOL006C, strain TOP1, stronger effect = lower value 0.929 | S. cerevisiae deletion strains, locus YOL012C, strain htz1 1.65 | S. cerevisiae deletion strains, locus YOL147C, strain pex11, stronger effect = lower value 0.98 | S. cerevisiae deletion strains, locus YOR061W, strain CKA2, stronger effect = lower value 0.99 | S. cerevisiae deletion strains, locus YOR069W, strain VPS5, stronger effect = lower value 0.996 | S. cerevisiae deletion strains, locus YOR136W, strain idh2, stronger effect = lower value 0.998 | S. cerevisiae deletion strains, locus YOR144C, strain elg1, stronger effect = lower value 0.993 | S. cerevisiae deletion strains, locus YOR184W, strain ser1, stronger effect = lower value 0.954 | S. cerevisiae deletion strains, locus YOR231W, strain MKK1, stronger effect = lower value 0.983 | S. cerevisiae deletion strains, locus YOR316C, strain cot1, stronger effect = lower value 0.982 | S. cerevisiae deletion strains, locus YPL055C, strain LGE1, stronger effect = lower value 0.938 | S. cerevisiae deletion strains, locus YPL241C, strain CIN2, stronger effect = lower value 0.991 | S. cerevisiae deletion strains, locus YPL256C, strain CLN2, stronger effect = lower value 0.927 | S. cerevisiae deletion strains, locus YPR119W, strain clb2, stronger effect = lower value 0.99 | S. cerevisiae deletion strains, locus YPR141C, strain kar3, stronger effect = lower value 0.97 | S. cerevisiae deletion strains, locus YPR163C, strain tif3, stronger effect = lower value 0.979 | S. cerevisiae deletion strains, locus YPR167C, strain met16, stronger effect = lower value 0.989 | S. cerevisiae deletion strains, strain wtn01, stronger effect = lower value 0.98 | S. cerevisiae strains, strain wild type, stronger effect = lower value 0.991
